The list is not random: actives were taken first. Their share in the collection is about 3.5%.
FBW7 activator = human FBW7 E3 ligase activation, primary screen; Q969H0; AlphaScreen FBW7–phospho-cyclin E peptide binding, activator screen; normalized activity (activation), % at 26.1 µM; hit rate 0.13% among 650,000; in the data active means normalized activity above about 1.9%;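 further: purified mutant Fbw7 with reduced substrate affinity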
GPR151 ag = activators of human GPR151. PathHunter beta-arrestin GPR151 cells, luminescence. Q8TDV0. AID 1508602. hit rate 1% among 650,000. activation, % at 11.2 µM; in the data active means activation above about 4.9%;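 further: 0% = median of compound wells and 100% = cells with positive control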
MITF primary = blocks human microphthalmia-associated transcription factor; AID 1259374; inhibition, % at 2.6 µM; hit rate 0.91% among 650,000; AlphaScreen MITF homodimerization, bead proximity signal; in the data active means inhibition above about 50%;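 further: 0% = vehicle wells with protein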
TEAD-YAP inh = TEAD-YAP interaction inhibition; inhibition, % at 9.12 µM; HEK-TIYL cells, TEAD-Gal4/YAP UAS-luciferase luminescence; hit rate 1.4% among 640,000; AID 1259422; in the data active means inhibition above about 32%;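 further: 0% = median of test compound wells and 100% = reference inhibitor wells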
GPR151 conf act = confirmation of human GPR151 activators; GPR151 PathHunter beta-arrestin cells, luminescence, 90 min; % of EA-reagent control over plate median; activation, % at 11.2 µM; shares compounds with GPR151 ag; 6,700 tested, under 10 active; AID 1508609;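 active means mean percent activation across replicates above the confirmation screen cutoff of 4.91%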
GPR119 ag = GPR119 activation, counter-screen for GPR151 activators; shares compounds with GPR151 ag; GPR119 PathHunter beta-arrestin cells, luminescence, 90 min; 0 = compound-well median, 100 = enzyme-acceptor control; activation, % at 11.2 µM; hit rate 0.3% among 6,700;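 active means mean percent activation in the counterscreen above 29.09%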;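 further: counterscreen on off-target GPR119 to flag nonselective hits from the GPR151 activator screen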
Target sequence (Q8TDV5 whole entry, looked up): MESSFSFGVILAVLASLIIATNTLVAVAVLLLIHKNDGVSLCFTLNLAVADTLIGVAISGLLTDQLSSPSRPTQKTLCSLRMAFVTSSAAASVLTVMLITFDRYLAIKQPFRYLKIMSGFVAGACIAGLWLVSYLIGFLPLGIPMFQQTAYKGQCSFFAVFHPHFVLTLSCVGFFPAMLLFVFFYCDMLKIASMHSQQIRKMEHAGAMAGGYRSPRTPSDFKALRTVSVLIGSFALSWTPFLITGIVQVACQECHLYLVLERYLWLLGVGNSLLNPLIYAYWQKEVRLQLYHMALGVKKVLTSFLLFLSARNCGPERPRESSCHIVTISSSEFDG
An asterisk follows results filed as active; x = not tested or not shown; ! = a repeat was not active.

SMILES | FBW7 activator | GPR151 ag | MITF primary | TEAD-YAP inh | GPR151 conf act | GPR119 ag
COc1ccc(-c2nc(CNS(=O)(=O)c3ccc(OC)c(OC)c3)cs2)cc1 | 0 | 0 | -2 | -3 | x | x
C[C@@H](OCc1ccccc1)[C@@H]1NC(=O)[C@H]2CN(C(=O)c3cc(F)ccc3F)CCN2C1=O | 0 | 8.9* | -7 | -5 | 1 | 16
NC(=O)C1(N2CCCCC2)CCN(CC(=O)Nc2ccc(F)c(Cl)c2)CC1 | 0 | -1 | 5 | -6 | x | x
CNc1cc(N2CCN(S(=O)(=O)c3ccc4c(c3)CCCC4)CC2)ccc1[N+](=O)[O-] | 0 | 13* | -5 | 4 | -1 | 0
CSc1ccc(S(=O)(=O)N(CC(=O)O)c2ccc(C)cc2)cc1 | 1 | 5.8* | 19 | 6 | -1 | -11
Cc1ccc(OCCCCn2cnc3ccccc3c2=O)cc1 | 0 | 5.5* | 10 | 2 | 0 | -4
Cc1ccc(S(=O)(=O)C2CCN(C(=O)c3cc(C)n(C)n3)CC2)cc1 | 0 | 0 | 3 | 8 | x | x
CNc1cc(N2CCN(S(=O)(=O)c3ccccc3)CC2)ccc1[N+](=O)[O-] | 0 | 1 | 2 | 5 | x | x
CC(=O)Nc1ccc(S(=O)(=O)Nc2ccc(C(F)(F)F)cc2[N+](=O)[O-])cc1 | 0 | 7.8* | 6 | 9 | 1 | 15
NC(=O)C1(N2CCCCC2)CCN(C(=S)Nc2ccc(F)c(Cl)c2)CC1 | 0 | 5.1* | 13 | -1 | 0 | 6
Cc1ccc(NC(=O)CSc2nc(N)c(NC(=O)c3ccco3)c(=O)[nH]2)cc1Cl | 0 | 1 | 5 | 11 | x | x
CCCCCCCCCn1c(NCCN)nc2c1c(=O)[nH]c(=O)n2C | 0 | 1 | -3 | 6 | x | x
O=C(Nc1cccc(C(F)(F)F)c1)NC1(C(F)(F)F)Oc2ccc(Cl)cc2O1 (stereo not drawn) | 0 | 0 | 9 | -23 | x | x
Clc1ccc(COc2ccccc2CNn2cnnc2)cc1 | 0 | 0 | 7 | 5 | x | x
Nc1c(Cl)ncnc1N1CCOCC1 | 0 | 0 | 18 | 7 | x | x
Cc1cccc(C(=O)NNC(=O)C2CCCO2)c1 (stereo not drawn) | 0 | 7.3* | -2 | -3 | 0 | 0
Fc1ccccc1/C=C/c1nn2c(Cc3ccccc3)nnc2s1 | 0 | 2 | -6 | -3 | x | x
COc1ccc(-n2nc(C(=O)NCC(=O)NC3CCC(Cc4ccccc4)CC3)c3ccccc3c2=O)cc1Cl (stereo not drawn) | 0 | 2 | -7 | -5 | x | x
CC(=O)c1cccc(NC(=O)/C=C/c2ccc3c(c2)OCO3)c1 | 0 | -1 | 17 | -34 | x | x
OCC1CCN(C2CCCN(Cc3ccc4nsnc4c3)C2)CC1 (stereo not drawn) | 0 | 2 | -2 | 4 | x | x
O=[N+]([O-])c1ccc(Oc2ccc(S(=O)(=O)Nc3ccccc3)cc2)cc1 | 0 | 1 | -11 | 24 | x | x
Cc1cccc(-c2nc(C)cc(NCCc3ccccn3)n2)c1 | 0 | 5.8* | 0 | -50 | 1 | -4
COc1cccc(-c2n[nH]c(=S)n2Cc2ccco2)c1OC | 1 | 9.1* | 11 | -10 | 1 | 6
CC1CN(c2cc(N3CCOCC3)c(F)cc2[N+](=O)[O-])CCN1C(=O)c1cccs1 (stereo not drawn) | 0 | 7.6* | 0 | -19 | 0 | 0
CC(C)(C)C(=O)/C=C(/N)c1ccccn1 | 0 | 0 | -15 | -7 | x | x
SMILES | FBW7 activator | GPR151 ag | MITF primary | TEAD-YAP inh | GPR151 conf act | GPR119 ag
N#C/C(=C/Nc1ccc(F)c([N+](=O)[O-])c1)c1nc(-c2ccccc2)cs1 | 0 | 3 | 11 | 7 | x | x
C=CCN(C(=O)CN(C)S(=O)(=O)c1ccc2c(c1)CCC(=O)N2)C1CCCCC1 | 0 | 0 | 16 | 0 | x | x
CCN(CC)C(=O)CN(c1cccc(OC)c1)S(C)(=O)=O | 0 | 12* | -1 | 2 | 1 | -6
CCC(C)OC(=O)C1=C(C)NC2=C(C(=O)CC(c3ccc(Cl)cc3)C2)C1c1cccc(OC)c1OC (stereo not drawn) | 1 | 0 | -9 | 2 | x | x
COC(=O)C1=C(C)N(Cc2ccccc2)C(=O)N[C@H]1c1cccc(C(F)(F)F)c1 | 0 | 8.6* | -10 | x | -1 | -10
N/C(=N\N=C\c1ccc2c(c1)OCO2)SC1CC(=O)N(c2ccc(C(=O)O)cc2)C1=O (stereo not drawn) | 0 | 1 | 15 | 6 | x | x
CSc1nc(N)c2c(C)c(C)sc2n1 | 0 | -1 | -13 | -3 | x | x
CC1CCN(S(=O)(=O)c2cccc(S(=O)(=O)N3CCCC3)c2)CC1 | 0 | 0 | 15 | 8 | x | x
O=C(CCN1CCN(C2c3ccccc3-c3ccccc32)CC1)Nc1ccccc1F | 0 | 5.1* | 6 | -4 | 1 | 10
CC(C)(C)C(=O)/C=C(\N)Cc1ccccc1 | 0 | 8.1* | -6 | 8 | -1 | -1
Nc1c(Cl)ncnc1N1CCN(c2ncnc(Cl)c2N)CC1 | 0 | 5.4* | -3 | -3 | 0 | 7
COc1ccc(S(=O)(=O)NCc2csc(-c3cccnc3)n2)cc1OC | 0 | 6.5* | 11 | 11 | 1 | 8
CC(=O)C1=C(C)N(Cc2ccccc2)C(=O)N[C@@H]1c1cccc(C(F)(F)F)c1 | 0 | 0 | -2 | x | x | x
CCN(CC)CCNC(=O)c1cc(Cl)c(N)cc1OC | 0 | 6.6*! | 6 | -7 | 1 | 0
OCCC1CCCCN1c1ccnc2c(-c3ccsc3)cnn12 (stereo not drawn) | 0 | 5.4* | -9 | -54 | 0 | 0
COc1cccc(N2C(=O)CC(SC(N)=Nc3ccccc3)C2=O)c1 (stereo not drawn) | 0 | 10.0* | -4 | -3 | 0 | -3
CCOc1cccc(CNn2cnnc2)c1OCc1ccccc1 | 0 | 5.5* | 3 | 2 | 1 | 9
C[C@@H](OCc1ccccc1)[C@@H]1NC(=O)[C@H]2CN(C(=O)c3cc(F)c(F)cc3F)CCN2C1=O | 1 | 0 | 18 | 11 | x | x
COC(=O)C1CCN(C(=O)/C(=C\c2ccccc2)c2ccccc2)CC1 | 0 | 1 | -2 | 0 | x | x
NC(C(=O)N1CCC(Nc2ccc3cnccc3c2)CC1)c1ccc(-c2ccccc2)cc1 (stereo not drawn) | 0 | -1 | -12 | -18 | x | x
CCOC(=O)C1=C(C)N=c2s/c(=C\c3ccc(OCc4ccccc4)cc3)c(=O)n2C1c1ccc(OCC)c(OCC)c1 (stereo not drawn) | 0 | 1 | 3 | -16 | x | x
O=[N+]([O-])c1cccc(C2CC(c3ccc(Br)cc3)=NN2S(=O)(=O)c2ccccc2)c1 (stereo not drawn) | 0 | 5.4* | 8 | -4 | 0 | 12
O=C(NCCO)c1cc(NCc2cccnc2)nc2ccccc12 | 0 | -1 | 6 | -3 | x | x
O=[N+]([O-])c1cccc(C2SCCN2S(=O)(=O)c2ccc(I)cc2)c1 (stereo not drawn) | 0 | 0 | 3 | -5 | x | x
COc1cc(OC)c(NC(=O)Nc2noc3c2COc2ccccc2-3)cc1Cl | 0 | 5.2* | 3 | 7 | 1 | -1

Screening results as filed in PubChem BioAssay.
